Test results published in ChEMBL document CHEMBL3988442, “University of Dundee, Small-Polar-MMV Screening Library” (2021).
About 13,000 (27%) of roughly 48,000 compounds showed an effect of 50% or more. Some of the results follow.

Each compound was assayed on Wolbachia pipientis (assay: Anti-Wolbachia Cell-Based Screen). Details: 5 µM.
Format: functional
Parameters: scale not given: in the data most compounds retested in dose-response had high values

Structure (SMILES)	Percent Effect
CCc1nc(CN2CCCN(C(=O)COCC3CC3)CC2)cs1	-1.235%
O[C@@H]1C[C@H]2CN(CC3CCCCC3)[C@H](Cc3ccccc3)CN2C1	87.27%
Cc1noc(C(C)C)c1C(=O)NCc1cccc(N(C)C)c1	-0.3759%
CNc1nc(N2C[C@H](NC(=O)CCOC)[C@@H](C3CC3)C2)nc2c1CCC2	-18.85%
CC(C)C(C(=O)N1CCC2(CC1)CN(C)C(=O)O2)c1ccccc1 (stereo unspecified)	-0.7993%
CN1CCc2nnc(C3CCCN3S(=O)(=O)c3ccc(F)cc3)n2CC1 (stereo unspecified)	101.3%
CNC(=O)[C@H]1C[C@@H]2CN(Cc3ccc(OC)cc3)C[C@H]1O2.O=C(O)C(F)(F)F	98.44%
CCS(=O)(=O)N1CCC2(CCCN(c3ncc(F)cn3)C2)C1 (stereo unspecified)	-3.984%
Cc1ncc(CNCC2CCC(C(N)=O)CC2)n1-c1ccccc1 (stereo unspecified)	-1.319%
Fc1ccccc1CN1C[C@H](OCC2CCOCC2)[C@H]2OCCC[C@H]21.O=C(O)C(F)(F)F	-9.213%
Cc1cc(Br)cnc1NCCN1CCC(N(C)C)CC1	23.33%
O=C(O)C(F)(F)F.c1coc(CN2CCO[C@H]3[C@@H](OCC4CC4)CC[C@@H]32)c1	73.75%
Cn1cnnc1S(=O)(=O)Cc1cc(Cl)c2c(c1)OCO2	-6.914%
COc1ccc(F)cc1-c1nc2c([nH]1)c(C1CC1)nn2C	5.431%
CC(C)(C)CCN1CCN(c2snc(Cl)c2C#N)CC1	-4.564%
CCc1noc(-c2cccc(C(=O)O)c2)n1	137.4%
O=C(c1cc(Cl)c2c(c1)OCO2)N1CCN(c2nccs2)CC1	-12.71%
CS(=O)(=O)N1CC[C@H]2[C@H](C[C@@H](Cn3cncn3)N2CC2CC2)C1.O=C(O)C(F)(F)F	-10.6%
CO[C@@H]1CC[C@H]2[C@H]1OCCN2CCOCc1ccccc1.O=C(O)C(F)(F)F	11.38%
Cc1cnn(C2CCCN(C(=O)c3ccc(-n4ccnc4)cc3)C2)c1 (stereo unspecified)	97.92%
Cc1cccc(-c2noc(CN3CCCC(Cn4cncn4)C3)n2)c1 (stereo unspecified)	6.393%
COc1ncccc1C(=O)N1CCC2(CC1)CC(OC)CO2.O=C(O)C(F)(F)F (stereo unspecified)	101.4%
O=c1c2ccccc2ncn1Cc1cc(C2CC2)[nH]n1	98.49%

Structure (SMILES)	Percent Effect
CC(C)(O)c1cc(CC2(NCC3CCCCC3)COC2)no1	-2.979%
Cc1nnc2n1CCN(Cc1csc(Cc3ccccc3)n1)C2	-6.731%
CCN(C)C1COC2(CCN(C(=O)c3ccc4[nH]ccc4c3)CC2)C1 (stereo unspecified)	-14.16%
O=c1cc(N2CCCCC2)cnn1Cc1noc(C2CCCO2)n1 (stereo unspecified)	-0.8561%
CCOc1cccc(CNC(=O)CN2CCC3(CCOC3)C2)c1 (stereo unspecified)	-4.928%
Cc1nc(C2CCN(C)CC2)cc(N2CCOc3ccc(Cl)cc3C2)n1	-7.272%
CCc1noc(CN2CCCC2c2noc(C3CC3)n2)n1 (stereo unspecified)	2.482%
CN1CC[C@H]2CN(C(=O)c3csc(Cc4ccccc4)n3)C[C@H]21	0.1576%
CNc1cc(CCNC(=O)CC(C)C)nc(-c2ccccn2)n1	101.5%
CCCc1nnc(N2CCN(c3ccccc3Cl)CC2)o1	94.38%
COc1ccc(C(CC(=O)NCc2n[nH]c(N)n2)c2ccccc2)cc1 (stereo unspecified)	-21.33%
FC(F)(F)c1cc(C2CCCN(c3cnccn3)C2)n2ccnc2n1 (stereo unspecified)	112.2%
Cc1cc(C)n(CC2CN(CC(=O)N3CCC3)CCO2)n1 (stereo unspecified)	107.3%
COCCNC(=O)NCc1cc(-c2ccncc2)n(C2CCCC2)n1	117.5%
CCN1CC(NC(=O)Nc2nc(C)n(C(C)C)n2)CC1=O (stereo unspecified)	-13.6%
CC(Cc1cn(CCc2nc(N)cc(O)n2)nn1)c1ccccc1 (stereo unspecified)	116.8%
CCO[C@@H]1CN(Cc2scnc2C)[C@@H]2CCCO[C@@H]21.O=C(O)C(F)(F)F.O=C(O)C(F)(F)F	-1.893%
CC(C)c1nnsc1CN1CCc2[nH]nc(-c3ccc(F)c(F)c3)c2C1	-14.43%
COc1cccc(CN2CCN(Cc3ccc4nonc4c3)CC2=O)c1	-14.94%
c1cncc(CN2CCC(c3csc4nccn34)CC2)c1	140.6%
CCn1ncnc1C(C)NC(=O)C1CCN(Cc2ccco2)CC1 (stereo unspecified)	-16.37%
CC(NC1(CNS(C)(=O)=O)CCOCC1)c1ccccc1 (stereo unspecified)	3.887%
COc1ccccc1C(C)CNC(=O)c1c(C)nn(C)c1OC (stereo unspecified)	-4.025%

Structure (SMILES)	Percent Effect
COc1ccc(N(CCC(N)=O)C(=O)CSc2ccc(Cl)cc2)cc1	-20.11%
CN(c1nc(Cn2cc(Br)ccc2=O)cs1)C1CC1	-13.88%
O=C(Nc1ccccc1)c1ccc(NCc2ccccc2CO)nn1	-18.51%
CCN1CCC2(CN(C(C)=O)CC23CCN(CC2CC2)CC3)C1=O.O=C(O)C(F)(F)F (stereo unspecified)	-51.48%
O=C1OCCN1CCNc1ncc2c(n1)CCN2c1ccccc1	15.29%
O=C(c1c(F)cccc1Br)N1CCCOCC1	-0.116%
CCN1CCN(Cc2nc(Cc3ccccc3)n[nH]2)CC1	2.697%
COc1cc(CN2CCCC(Nc3cccc(F)c3)C2)cc(OC)c1O (stereo unspecified)	11.19%
Cc1cc(C)c2nc(CN3CCC(N4CCOCC4)CC3)cc(O)c2c1	-11.95%
O=C(c1cc(-c2ccc(O)cc2)n[nH]1)N1CCCC1c1cccnc1 (stereo unspecified)	-9.956%
CC(=O)c1cccc(OCC(=O)NS(=O)(=O)c2ccc(C)s2)c1	0.05865%
COc1ccc(CN(C)CC2CCCN2c2cccnn2)cc1F (stereo unspecified)	12.57%
O=C(NC1CC1)[C@H]1C[C@H]2OCC[C@H]2N(Cc2cccc3ccccc23)C1.O=C(O)C(F)(F)F	-4.229%
COC(=O)c1cc(NCc2cscn2)ccc1C	4.935%
c1sc(C2CCCC2)nc1CN1CCn2c(nnc2C2CC2)C1	-0.3735%
FC(F)(F)c1nc(NC2CCCCC2)c2ccccc2n1	111.5%
CNc1oc(-c2ccc(S(=O)(=O)N(C)C)o2)nc1C#N	100.4%
CN(C)CCNC(=O)c1cc2n(n1)CCN(C(=O)c1ccco1)C2	-13.42%
CCOCc1cccc(NCc2c[nH]nc2-c2cccnc2)c1	-7.599%
CN(C)CC(=O)N1C[C@@H](Oc2ccccn2)[C@H]2OCCC[C@H]21	-36.21%
CC(C)c1nc2c(n1C)CCN(CC(=O)Nc1ccc(Cl)cn1)C2	6.553%
O=C(NCCC1=CCCCC1)c1cc(-c2ccc(O)cc2)n[nH]1	12.27%
Cc1noc(C2CCN(C(=O)c3c(C)noc3C)CC2)n1	-1.195%

Structure (SMILES)	Percent Effect
Cc1cccc(CN2C(=O)CCC23CCN(c2ccccn2)CC3)n1.O=C(O)C(F)(F)F.O=C(O)C(F)(F)F	98.24%
COCc1nccc(C2CCCN(Cc3ccc(C#N)cc3)C2)n1 (stereo unspecified)	-15.32%
COc1ccccc1CN1CCCCC1c1n[nH]cc1-c1cc(C)no1.Cl (stereo unspecified)	107.2%
CCc1nc(C2CCCN(c3nccc(N4CCCC4)n3)C2)no1 (stereo unspecified)	-11.44%
COc1ccsc1C(=O)Nc1cc(Br)c(=O)n(C)c1	-2.156%
COc1ccc(OCC(=O)NS(=O)(=O)c2ccc(Cl)s2)cc1	9.961%
O=C(NCCN1CCOCC1)c1n[nH]c(=O)c2ccccc12	6.871%
COCCN(C(=O)c1cc(-c2ccc(C)s2)[nH]n1)C1CC1	0.109%
COc1cc(C)c(C2CC(=O)NCc3nc4sccn4c32)cc1C (stereo unspecified)	-46.51%
Cc1ccc2c(c1)c(CNC(=O)C1CC(=O)N(C3CC3)C1)nn2C (stereo unspecified)	1.98%
CC(=O)N1CCc2nc(N3CCCC3)nc(C)c2C1	96.78%
CC1(C)CNC(=O)c2nc(-c3ccccc3)[nH]c2C1	3.068%
CC(=O)NCCc1ccc(C(=O)N2CCCC2c2cnn(C)c2)cc1 (stereo unspecified)	2.733%
CN(CC(=O)NC(c1ccc(F)cc1)C(F)(F)F)S(C)(=O)=O (stereo unspecified)	-15.92%
Cc1cccc(COC[C@]23COC[C@H]2CN(C(=O)c2ccsc2)C3)n1	4.122%
Cn1cc(S(=O)(=O)NCC(C)(O)c2ccsc2)cn1 (stereo unspecified)	76.2%
COc1c(C(=O)NC(C)CC(=O)c2cccs2)c(C)nn1C (stereo unspecified)	88.78%
Cc1cccc2cc(C(=O)N3CCC(F)(F)CC3)n(C)c12	5.497%
Cc1ccc(C(=O)N2CCC(c3nccn3C(C)C)CC2)c(=O)[nH]1	4.246%
CC(=O)N1CCOC(c2c(C(=O)NCCN(C)C)sc3ccccc23)C1 (stereo unspecified)	169.5%
CCCNC(=O)C(C)Nc1ccn(Cc2ccccn2)n1 (stereo unspecified)	6.912%
CN(Cc1ccccc1OC(F)(F)F)C(=O)C1CC1	0.731%
CNS(=O)(=O)c1ccsc1C(=O)OC	1.281%

Structure (SMILES)	Percent Effect
N#Cc1cc(F)c(NCc2ccc(F)cc2)c(F)c1	53.8%
CCc1nc(CN2CCCN(C(=O)c3cncnc3C)CC2)cs1	14.37%
CN(Cc1ccsc1)C(=O)c1nc(N2CCCCC2)ncc1Cl	3.668%
O=C(c1ccc2c(c1)[nH]c(=O)n2[C@H]1CC[C@H](O)CC1)N1CCOCC1	1.877%
CNc1ncc(C(=O)N2CCC3(CC2)Nc2ccccc2NC3=O)cn1	-19.06%
CS(=O)(=O)NCc1noc2c1CN(C(=O)c1ccsc1)CC2	8.076%
[O-][S+](CCN1CCc2[nH]nc(C(F)(F)F)c2C1)c1ccccc1 (stereo unspecified)	-3.726%
CCC(CC)NC(=O)c1ccc2nnc(C3CCN(C(C)=O)C3)n2c1 (stereo unspecified)	-17.88%
CC(C)C(C)(C#N)NC(=O)Cn1cc(-c2ccccc2)cn1 (stereo unspecified)	-4.052%
N#Cc1nccnc1NC1CCN(c2ccccc2Br)C1 (stereo unspecified)	-11.54%
Cc1nc(C(=O)N2CCC3(CC2)CC(=O)N(CC2CCCO2)C3)cs1 (stereo unspecified)	9.74%
Cn1ccnc1C1CCN(S(=O)(=O)c2ccc3oc(=O)[nH]c3c2)CC1	-28.87%
CC(C)C(=O)N1CCC2(COCc3cnc(-c4cccnc4)nc32)C1 (stereo unspecified)	110.7%
O[C@@H]1C[C@@H](c2nc(-c3ccccc3)no2)N(CC2CCCCC2)C1	-2.196%
Cc1nc(CN2CCN(C3CCOC3)Cc3cccnc32)cs1.O=C(O)C(F)(F)F.O=C(O)C(F)(F)F.O=C(O)C(F)(F)F (stereo unspecified)	-13.84%
Cc1cc(CC(=O)NC2CCCN(c3ccccc3Cl)C2=O)n[nH]1 (stereo unspecified)	103.5%
CC1CN(Cc2cnn(C)c2)CCN1c1ccc2nncn2n1 (stereo unspecified)	114.2%
CC(=O)N1N=C(c2ccccc2)OC1C(=O)NCCc1ccc(O)cc1 (stereo unspecified)	114.8%
Cc1nc(C2CCCN(C(=O)c3cc(C)sc3C)C2)no1 (stereo unspecified)	-7.599%
